6 compounds from PubChem BioAssay (EPA / NIEHS) can be followed below.

SMILES strings stand for the structures. Where a structure was tested more than once in an assay, its records may differ in their call. The source made the active and inactive calls. Rule for the calls: active = hit-call score of the fitted dose curve at least 0.9, where 1 is the maximum; inactive = score below 0.9.

Read-out in assay [1]: Tissue Factor, F3 (gene 2152)
The experiment in a line: BSK_CASM3C_TissueFactor: BioMAP Diversity Plus: CASM3C Assay for Tissue Factor Biomarker Activity (AID 2283052).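 Note: cell surface tissue factor protein level read by ELISA.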 The conditions noted are these: primary human coronary artery smooth muscle cells; actives raise or lower the signal.

Read-out in assay [2]: Interferon-gamma inducible Protein 10 (IP10), CXCL10 (gene 3627)
The experiment in a line: BSK_hDFCGF_IP10: BioMAP Diversity Plus: hDFCGF Assay for Interferon-gamma inducible Protein 10 (IP10) Biomarker Activity (AID 2283053). The conditions noted are these: primary human foreskin fibroblasts; actives raise or lower the signal. Put shortly: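 Primary human foreskin fibroblasts exposed to chemicals for 24 h. IP-10 measured by ELISA; changes fitted bidirectionally against DMSO baseline.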

Read-out in assay [3]: Urokinase-type plasminogen activator receptor (uPAR), PLAUR (gene 5329)
The assay is described as follows: BSK_CASM3C_uPAR: BioMAP Diversity Plus: CASM3C Assay for Urokinase-type plasminogen activator receptor (uPAR) Biomarker Activity (AID 2283054).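 Note: cell-surface uPAR protein level quantified by ELISA.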 The conditions noted are these: primary human coronary artery smooth muscle cells; actives raise or lower the signal.

Read-out in assay [4]: Vascular cell adhesion molecule 1 (VCAM1), VCAM1 (gene 7412)
The experiment in a line: BSK_CASM3C_VCAM1: BioMAP Diversity Plus: CASM3C Assay for Vascular cell adhesion molecule 1 (VCAM1) Biomarker Activity (AID 2283055).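 Note: VCAM-1 protein level quantified by ELISA on the cells.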 The conditions noted are these: primary human coronary artery smooth muscle cells; actives raise or lower the signal.

Read-out in assay [5]: Collagen III, COL3A1 (gene 1281)
The experiment in a line: BSK_hDFCGF_CollagenIII: BioMAP Diversity Plus: hDFCGF Assay for Collagen III Biomarker Activity (AID 2283056). The conditions noted are these: primary human foreskin fibroblasts; actives raise or lower the signal. The gist of the method:
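hDFCGF primary human dermal fibroblasts; 24 h chemical exposure; collagen III by ELISA; bidirectional curve fit vs DMSO baseline (gain or loss of signal).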

Read-out in assay [6]: Epidermal growth factor receptor (EGFR), EGFR (gene 1956)
The experiment in a line: BSK_hDFCGF_EGFR: BioMAP Diversity Plus: hDFCGF Assay for Epidermal growth factor receptor (EGFR) Biomarker Activity (AID 2283057). The conditions noted are these: primary human foreskin fibroblasts; actives raise or lower the signal. Put shortly: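 Primary human foreskin fibroblasts (hDFCGF system), sampled 24 h after dosing; EGFR quantified by ELISA. Bidirectional fit relative to DMSO baseline; SRB total-protein staining in parallel cultures for cytotoxicity.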

Read-out in assay [7]: Interleukin-8 (IL8), CXCL8 (gene 3576)
The assay is described as follows: BSK_hDFCGF_IL8: BioMAP Diversity Plus: hDFCGF Assay for Interleukin-8 (IL8) Biomarker Activity (AID 2283058). The conditions noted are these: primary human foreskin fibroblasts; actives raise or lower the signal. Put shortly: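 ELISA read-out of IL-8 from primary human foreskin fibroblast cultures taken 24 h after dosing; values are bidirectional fits relative to DMSO vehicle.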

Assay [8] can be described thus: BSK_hDFCGF_Proliferation: Cell Proliferation Assessment in the BioMAP Diversity Plus: hDFCGF Assay (AID 2283059).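 Note: curves fitted for both rise and fall of signal versus DMSO baseline.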 The conditions noted are these: primary human foreskin fibroblasts. The gist of the method: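 Sub-confluent human foreskin fibroblast cultures receive test chemical […]. Relative cell number is quantified by sulforhodamine B staining (0.1%, after 10% TCA fixation) at 560 nm, with bidirectional fitting referenced to DMSO.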

Read-out in assay [9]: Macrophage colony-stimulating factor (MCSF), CSF1 (gene 1435)
The assay is described as follows: BSK_hDFCGF_MCSF: BioMAP Diversity Plus: hDFCGF Assay for Macrophage colony-stimulating factor (MCSF) Biomarker Activity (AID 2283060). The conditions noted are these: primary human foreskin fibroblasts; actives raise or lower the signal. The gist of the method:
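ELISA read-out of M-CSF in human dermal foreskin fibroblast cultures, 24 h after chemical dosing; gain or loss of signal fitted bidirectionally relative to DMSO baseline.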

Assay [10] is described as follows: BSK_hDFCGF_SRB: Viability Assessment in the BioMAP Diversity Plus: hDFCGF Assay (AID 2283061).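 Note: cells exposed to compound for 24 h before the read.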 The conditions noted are these: primary human foreskin fibroblasts. Put shortly:
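Primary human foreskin fibroblasts; 24 h post-dose; fixed 10% TCA, stained 0.1% SRB, A560 read; total protein as overt cytotoxicity measure; curves fit bidirectionally vs DMSO control.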

Read-out in assay [11]: TIMP metallopeptidase inhibitor 1 (TIMP1), TIMP1 (gene 7076)
The assay is described as follows: BSK_hDFCGF_TIMP1: BioMAP Diversity Plus: hDFCGF Assay for TIMP metallopeptidase inhibitor 1 (TIMP1) Biomarker Activity (AID 2283062). The conditions noted are these: primary human foreskin fibroblasts; actives raise or lower the signal. The gist of the method: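 ELISA readout of TIMP-1 from human dermal foreskin fibroblast cultures 24 h post-dosing. Curves were fitted in both directions against DMSO baseline, with SRB total-protein staining in parallel cultures as a cytotoxicity check.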

Read-out in assay [12]: Monokine induced gamma interferon (MIG), CXCL9 (gene 4283)
The experiment in a line: BSK_hDFCGF_MIG: BioMAP Diversity Plus: hDFCGF Assay for Monokine induced gamma interferon (MIG) Biomarker Activity (AID 2283063). The conditions noted are these: primary human foreskin fibroblasts; actives raise or lower the signal. The gist of the method: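 Fibroblasts (human foreskin, primary) dosed, 24 h, MIG by ELISA; fit bidirectional vs DMSO.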

Read-out in assay [13]: Matrix Metallopeptidase 1 (MMP1), MMP1 (gene 4312)
The assay is described as follows: BSK_hDFCGF_MMP1: BioMAP Diversity Plus: hDFCGF Assay for Matrix Metallopeptidase 1 (MMP1) Biomarker Activity (AID 2283064). The conditions noted are these: primary human foreskin fibroblasts; actives raise or lower the signal. The gist of the method:
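Primary human foreskin fibroblasts in the hDFCGF system were dosed with test chemical, and MMP1 was measured by ELISA 24 h later. Values come from bidirectional curve fitting against the DMSO baseline.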

Read-out in assay [14]: Vascular cell adhesion molecule 1 (VCAM1), VCAM1 (gene 7412)
The experiment in a line: BSK_hDFCGF_VCAM1: BioMAP Diversity Plus: hDFCGF Assay for Vascular cell adhesion molecule 1 (VCAM1) Biomarker Activity (AID 2283065). The conditions noted are these: primary human foreskin fibroblasts; actives raise or lower the signal. Put shortly:
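ELISA read-out of VCAM-1 on human skin fibroblasts, 24 h post-dose; gain or loss of signal fitted bidirectionally against DMSO baseline.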

Read-out in assay [15]: Plasminogen activator inhibitor-1 (PAI1), SERPINE1 (gene 5054)
The experiment in a line: BSK_hDFCGF_PAI1: BioMAP Diversity Plus: hDFCGF Assay for Plasminogen activator inhibitor-1 (PAI1) Biomarker Activity (AID 2283066). The conditions noted are these: primary human foreskin fibroblasts; actives raise or lower the signal. Put shortly:
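Human foreskin fibroblast primary cells, 24 h chemical exposure; PAI-1 measured by ELISA. Bidirectional fitting relative to DMSO; parallel cultures stained with SRB for total protein to flag overt cytotoxicity.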

Read-out in assay [16]: Intercellular Adhesion Molecule 1 (ICAM1), ICAM1 (gene 3383)
The assay is described as follows: BSK_KF3CT_ICAM1: BioMAP Diversity Plus: KF3CT Assay for Intercellular Adhesion Molecule 1 (ICAM1) Biomarker Activity (AID 2283067). The conditions noted are these: primary human keratinocytes with fibroblasts; actives raise or lower the signal. The gist of the method:
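ELISA readout of ICAM-1; KF3CT human skin co-culture (keratinocytes + foreskin fibroblasts), 24 h post-dose; gain/loss fit vs DMSO baseline.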

Read-out in assay [17]: Interferon-gamma inducible Protein 10 (IP10), CXCL10 (gene 3627)
The experiment in a line: BSK_KF3CT_IP10: BioMAP Diversity Plus: KF3CT Assay for Interferon-gamma inducible Protein 10 (IP10) Biomarker Activity (AID 2283068). The conditions noted are these: primary human keratinocytes with fibroblasts; actives raise or lower the signal. The gist of the method:
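ELISA read-out of IP-10 after 24 h chemical dosing of human skin primary co-culture (keratinocytes, foreskin fibroblasts). Gain or loss of signal relative to DMSO, bidirectional curve fit.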

A short description of assay [18]: BSK_KF3CT_SRB: Viability Assessment in the BioMAP Diversity Plus: KF3CT Assay (AID 2283069).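 Note: total protein by sulforhodamine B staining as a cytotoxicity measure; read 24 h after compound addition.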 The conditions noted are these: primary human keratinocytes with fibroblasts. The gist of the method: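 Human primary keratinocyte plus foreskin fibroblast co-culture exposed to chemicals for 24 h. Total protein measured by 0.1% sulforhodamine B staining after 10% TCA fixation, read at 560 nm; bidirectional fitting versus DMSO baseline.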

Read-out in assay [19]: Interleukin-1 alpha (IL1a), IL1A (gene 3552)
The assay is described as follows: BSK_KF3CT_IL1a: BioMAP Diversity Plus: KF3CT Assay for Interleukin-1 alpha (IL1a) Biomarker Activity (AID 2283070). The conditions noted are these: primary human keratinocytes with fibroblasts; actives raise or lower the signal. The gist of the method: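 Human keratinocyte plus foreskin fibroblast primary co-culture, sampled 24 h after chemical dosing. IL-1a measured by ELISA; responses fitted bidirectionally against DMSO baseline (negative control), so gain or loss of signal both count.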

For the compound `O=C(O)c1ccccc1`, the result in assay [1], in [2], in [3], in assay [4], in assay [5] and in assay [6] was inactive. Also, the result in [7], in [8], in assay [9], in assay [10], in [11] and in assay [12] was inactive. Moreover, the outcome in [13], in [14], in assay [15], in assay [16], in assay [17] and in [18] was inactive. Besides, the result in assay [19] was inactive.
Usually AC50 stands for the midpoint of the concentration-response curve, whichever way the signal moves. With `CCCN(CCC)C(=O)SCC`, the outcome in [1], in assay [2], in [3], in assay [4], in assay [5] and in assay [6] was inactive. In addition, the outcome in [7], in assay [8], in assay [9], in assay [10], in assay [11] and in assay [12] was inactive. For the same compound, the outcome in assay [13], in assay [14], in assay [15], in assay [16], in [17] and in [18] was inactive. Further, the outcome in assay [19] was inactive. The half-maximal activity concentration (AC50) in assay [17] is 36.1 µM (active).
For `CN(C)C(=O)Nc1ccc(Cl)c(Cl)c1`, the result in [1], in assay [2], in assay [3], in [4], in assay [5] and in [6] was inactive. Further, the outcome in assay [7], in assay [8], in [9], in assay [10], in assay [11] and in assay [12] was inactive. In addition, the outcome in assay [13], in assay [14], in assay [15], in assay [16], in assay [17] and in assay [18] was inactive. In addition, the outcome in assay [19] was inactive.
Regarding `CCCCOCCOCCOCc1cc2c(cc1CCC)OCO2`, the outcome in assay [1], in [2], in [4], in [6], in assay [7] and in [11] was inactive. Further, the outcome in [12], in assay [14], in assay [15], in assay [16], in assay [17] and in [18] was inactive. Also, the result in [19] was inactive. For the same compound, the concentration at half-maximal activity (AC50) in assay [3] is 20 µM (active); in [5] it was 20 µM (active); in assay [8], 31 µM (active); in assay [9], 12.9 µM (active); in [10], 25.3 µM (active); in assay [13], 3.97 µM (active).
Consider `CCN(CC)C(=O)c1cccc(C)c1`, for which the outcome in assay [1], in assay [2], in assay [3], in assay [4], in [5] and in assay [6] was inactive. Besides, the outcome in assay [7], in assay [8], in assay [9], in assay [10], in assay [11] and in assay [12] was inactive. Further, the outcome in [13], in assay [14], in [15], in assay [16], in assay [17] and in assay [18] was inactive. In addition, the outcome in [19] was inactive.
As for `CC1(C)C(C=C(Cl)Cl)C1C(=O)OCc1cccc(Oc2ccccc2)c1` (stereo not given), the result in assay [1], in [2], in [3], in assay [4], in assay [7] and in assay [9] was inactive. For the same compound, the result in assay [10], in assay [11], in assay [12], in assay [13], in [14] and in assay [15] was inactive. The result in assay [16], in [17], in assay [18] and in assay [19] was inactive. Further, the half-maximal activity concentration (AC50) in assay [5] was 4.2 µM (active); in assay [6] it was 8.28 µM (active); in assay [8], 7.38 µM (active).
